From PubChem BioAssay come the findings set out here.

Each structure is given as a SMILES string. Values without a mark were called inactive. For some of these results: Entries with a potency or affinity are not part of this list. Activity calls are given as the source filed them. Unless noted, how the calls were made is not given here.

Assay [1] in a line: antimalarial activity against Dd2 strain (AID 2302;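 active means growth inhibition above 50% at the single 2 µM test dose, taken to imply half-maximal potency below 2 µM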;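 further: 0% = DMSO untreated growth and 100% = chloroquine plus artemisinin killed control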). The note with it: P. falciparum Dd2 in RBCs, LDH growth readout, 72 h; at 2 µM; active compounds read high.
Assay [2] is described as follows: HepG2 cytotoxicity, primary screen, cytotoxicity control for P. falciparum antimalarial project, cell-based, ATP luminescence (AID 2303;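 active means inhibition above 50%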;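 further: 0% = DMSO wells and 100% = digitonin-killed cells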). Conditions: HepG2 viability, 24-48 h, at 10 µM, active compounds read high.
For assay [3], the target named is L-lactate dehydrogenase (Plasmodium falciparum (isolate CDC / Honduras)) (UniProt Q27743). Kind of assay: PfLDH activity inhibition – cell lysate, 3D7 strain, counter-screen for P. falciparum growth inhibition project (AID 2304).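 Further: 0% = vehicle and 100% = reference inhibitor.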 The note with it: P. falciparum 3D7 crude extract, LDH APAD/NBT absorbance; at 2 µM; active compounds read high. (A counterscreen serves to expose hits that act by an unwanted route or on another target.)
Sequence of L-lactate dehydrogenase (Plasmodium falciparum (isolate CDC / Honduras)) (Q27743 whole entry, looked up): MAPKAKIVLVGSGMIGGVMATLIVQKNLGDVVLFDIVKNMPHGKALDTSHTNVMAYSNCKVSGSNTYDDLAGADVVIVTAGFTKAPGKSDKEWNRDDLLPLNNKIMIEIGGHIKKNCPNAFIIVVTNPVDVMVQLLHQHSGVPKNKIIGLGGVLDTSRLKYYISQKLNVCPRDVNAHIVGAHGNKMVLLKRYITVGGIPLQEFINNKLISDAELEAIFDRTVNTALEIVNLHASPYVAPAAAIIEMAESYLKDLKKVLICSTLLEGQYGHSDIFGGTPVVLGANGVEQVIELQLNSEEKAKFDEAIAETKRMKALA

Assay [4] can be described thus: inhibition of 3D7 malaria parasite growth – strain 3D7 (AID 2306).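 Further: 0% = DMSO wells and 100% = chloroquine plus artemisinin control wells.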 The note with it: P. falciparum 3D7 erythrocytic growth, LDH absorbance, 72 h; at 2 µM; active compounds read high.
For assay [5], the target named is Calcium-dependent protein kinase 1 (Plasmodium falciparum (isolate 3D7)) (UniProt P62344). Kind of assay: PfCDPK1 kinase inhibitors, biochemical, TCAMS library (AID 1159585; cut-off not given, nearly all actives have IC50 up to about 0.98 µM;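 further: inhibitors leave more ATP so luminescence rises with inhibition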). The note with it: recombinant PfCDPK1, Kinase-Glo ATP depletion luminescence. For orientation: Kinase-Glo measures the ATP left after a reaction by luminescence.
Sequence of Calcium-dependent protein kinase 1 (Plasmodium falciparum (isolate 3D7)) (P62344 whole entry, looked up): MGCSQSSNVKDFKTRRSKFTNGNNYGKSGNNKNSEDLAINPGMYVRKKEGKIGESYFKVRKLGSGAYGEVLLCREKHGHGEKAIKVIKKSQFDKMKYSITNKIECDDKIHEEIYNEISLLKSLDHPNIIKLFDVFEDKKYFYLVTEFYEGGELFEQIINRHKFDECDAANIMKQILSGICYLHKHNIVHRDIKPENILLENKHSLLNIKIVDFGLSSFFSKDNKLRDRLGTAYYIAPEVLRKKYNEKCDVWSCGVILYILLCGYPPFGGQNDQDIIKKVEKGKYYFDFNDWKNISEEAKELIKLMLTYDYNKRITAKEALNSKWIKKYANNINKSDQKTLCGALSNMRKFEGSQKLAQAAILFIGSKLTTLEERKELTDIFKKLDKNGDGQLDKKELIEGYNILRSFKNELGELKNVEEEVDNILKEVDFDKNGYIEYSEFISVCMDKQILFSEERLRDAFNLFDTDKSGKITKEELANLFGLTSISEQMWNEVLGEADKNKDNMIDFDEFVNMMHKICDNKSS
The target in assay [6] is Plasmodium falciparum protein kinase 6 (PK6, PF3D7_1337100) (UniProt Q8IDW1). The assay is described as follows: PfPK6 kinase inhibitors, biochemical, TCAMS library (AID 1159586). The note with it: recombinant PfPK6, Kinase-Glo ATP depletion luminescence.
Sequence of Plasmodium falciparum protein kinase 6 (PK6, PF3D7_1337100) (Q8IDW1 1-305): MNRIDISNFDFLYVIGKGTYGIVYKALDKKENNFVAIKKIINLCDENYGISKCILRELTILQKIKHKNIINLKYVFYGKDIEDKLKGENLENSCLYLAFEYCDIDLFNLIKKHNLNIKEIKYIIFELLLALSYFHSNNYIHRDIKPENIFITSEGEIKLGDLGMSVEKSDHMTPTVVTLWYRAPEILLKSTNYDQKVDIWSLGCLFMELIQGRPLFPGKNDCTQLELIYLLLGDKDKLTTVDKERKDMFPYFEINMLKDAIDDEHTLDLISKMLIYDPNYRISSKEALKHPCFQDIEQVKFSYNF
The target of assay [7] is Protein kinase 7 (PK7), Plasmodium falciparum 3D7 (PF3D7_0213400) (UniProt Q7YTF7). The assay is described as follows: inhibition of Plasmodium PK7 catalytic activity – biochemical, TCAMS antimalarial set, Kinase-Glo luminescence (AID 1159587). The note with it: recombinant PfPK7, Kinase-Glo ATP depletion luminescence.
Sequence of Protein kinase 7 (PK7), Plasmodium falciparum 3D7 (PF3D7_0213400) (Q7YTF7 1-343): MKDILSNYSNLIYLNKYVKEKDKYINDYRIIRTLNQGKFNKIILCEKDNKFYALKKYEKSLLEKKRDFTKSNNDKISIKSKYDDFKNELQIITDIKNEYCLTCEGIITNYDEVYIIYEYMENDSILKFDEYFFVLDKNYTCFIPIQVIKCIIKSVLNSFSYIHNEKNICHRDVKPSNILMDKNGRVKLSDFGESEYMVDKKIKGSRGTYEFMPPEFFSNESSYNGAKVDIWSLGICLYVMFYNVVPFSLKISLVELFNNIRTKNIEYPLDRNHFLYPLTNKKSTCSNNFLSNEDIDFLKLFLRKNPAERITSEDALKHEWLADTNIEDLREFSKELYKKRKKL
Assay [8] concerns the target Calcium-dependent protein kinase 4 (Plasmodium falciparum (isolate 3D7)) (UniProt Q8IBS5). The assay is described as follows: PfCDPK4 kinase inhibitors, biochemical, TCAMS library (AID 1159588; cut-off not given, nearly all actives have IC50 up to about 0.91 µM). Conditions: recombinant PfCDPK4, Kinase-Glo ATP depletion luminescence.

Sequence of Calcium-dependent protein kinase 4 (Plasmodium falciparum (isolate 3D7)) (Q8IBS5 whole entry, looked up): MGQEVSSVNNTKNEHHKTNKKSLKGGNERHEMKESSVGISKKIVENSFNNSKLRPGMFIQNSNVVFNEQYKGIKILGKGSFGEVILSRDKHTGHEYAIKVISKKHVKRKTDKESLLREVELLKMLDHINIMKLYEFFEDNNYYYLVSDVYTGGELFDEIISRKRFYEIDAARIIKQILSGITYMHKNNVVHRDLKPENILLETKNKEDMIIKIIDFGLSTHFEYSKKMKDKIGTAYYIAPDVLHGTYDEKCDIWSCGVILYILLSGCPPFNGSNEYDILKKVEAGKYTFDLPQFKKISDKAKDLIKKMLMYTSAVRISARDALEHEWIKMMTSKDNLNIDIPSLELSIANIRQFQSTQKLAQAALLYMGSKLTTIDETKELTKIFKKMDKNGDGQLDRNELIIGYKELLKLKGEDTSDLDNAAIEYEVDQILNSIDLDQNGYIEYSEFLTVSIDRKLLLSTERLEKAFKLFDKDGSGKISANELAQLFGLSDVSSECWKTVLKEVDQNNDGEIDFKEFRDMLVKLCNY

By inhibition is commonly meant the relative decrease from the control value, in per cent. As for `O=C(Nc1cccc(-c2cccc(-c3ccc(F)cc3)n2)c1)c1ccc([N+](=O)[O-])o1`, the growth inhibition was 42% in assay [1] and 99% (active) in assay [4]. Moreover, the results for the inhibition in assay [2] and in assay [3] were 100% (active) and 4%, respectively. For the same compound, the result in assay [5], in assay [6], in assay [7] and in assay [8] was inactive.

Take `CCc1cn(CCCOC)c2ccc(C(=O)N[C@@H](Cc3ccccc3)[C@H](O)CNCc3cccc(C(F)(F)F)c3)cc12`: the growth inhibition in assay [1] is 78% (active); in assay [4], 93% (active). In addition, the inhibition was 8% in assay [2] and -4% in assay [3]. The result in assay [5], in assay [6], in assay [7] and in assay [8] was inactive.

For `Cc1ncccc1C(=O)Nc1cccc(-c2cccc(-c3nc4ccc(C(F)(F)F)cc4[nH]3)c2)c1`, the results for the growth inhibition in assay [1] and in assay [4] were 30% and 96% (active), respectively. Besides, the figures for the inhibition in assay [2] and in assay [3] were 34% and 1%, respectively. Further, the result in assay [5], in assay [6], in assay [7] and in assay [8] was inactive.

As for `COc1cc(CCN(C)Cc2ccc(OC)c(OC)c2)ccc1NC(=O)c1cccc2c(=O)c3cccc(F)c3[nH]c12`, the growth inhibition was 26% in assay [1] and 102% (active) in assay [4]. The values for the inhibition in assay [2] and in assay [3] were 14% and 0%, respectively. Besides, the outcome in assay [5], in assay [6], in assay [7] and in assay [8] was inactive.

In the case of `CN1CCC(N2CCN(Cc3ccc(-c4ccc(-c5nc6ccccc6[nH]5)s4)cc3)CC2)CC1`, the growth inhibition was 100% (active) in assay [1] and 101% (active) in assay [4]. Further, the inhibition in assay [2] is 62% (active); in assay [3] it was -3%. The outcome in assay [5], in assay [6], in assay [7] and in assay [8] was inactive.

On to `Cc1[nH]c(C)c(-c2ccc(-c3ccc(C#N)cc3)nc2)c(=O)c1Br`, for which the growth inhibition is 87% (active) in assay [1] and 97% (active) in assay [4]. Further, the inhibition in assay [2] is 5%; in assay [3], 7%. Further, the result in assay [5], in assay [6], in assay [7] and in assay [8] was inactive.

`c1ccn2c(Sc3ncnc4sccc34)ncc2c1`: the growth inhibition in assay [1] and in assay [4] was 100% (active) each time. The values for the inhibition in assay [2] and in assay [3] were -14% and 2%, respectively. Besides, the outcome in assay [5], in assay [6], in assay [7] and in assay [8] was inactive.

As for `CC(C)N1CCN(C(=O)c2ccc(CN(C)CCCN3CCN(c4cccc(Cl)c4Cl)CC3)s2)CC1`, the values for the growth inhibition in assay [1] and in assay [4] were 35% and 94% (active), respectively. Moreover, the inhibition in assay [2] was 74% (active); in assay [3], 3%. Besides, the result in assay [5], in assay [6], in assay [7] and in assay [8] was inactive.

Turning to `CCCNCc1ccc(-c2ccc(CN(CC3CCCO3)C(=O)C3CC(=O)c4ccccc43)cc2)nc1` (stereo not given), the results for the growth inhibition in assay [1] and in assay [4] were 65% (active) and 101% (active), respectively. Also, the inhibition was 0% in assay [2] and 3% in assay [3]. Besides, the result in assay [5], in assay [6], in assay [7] and in assay [8] was inactive.

For `CCCC(=O)Nc1ccc(OCCCN(Cc2ccccc2F)c2ccc(C#N)c(C(F)(F)F)c2)cc1`, the growth inhibition is 93% (active) in assay [1] and 89% (active) in assay [4]. Moreover, the inhibition in assay [2] is 7%; in assay [3], 1%. Further, the outcome in assay [5], in assay [6], in assay [7] and in assay [8] was inactive.

As to `CC(CO)(CO)NCc1cc2c3ccccc3c(CNC(C)(CO)CO)cc2c2ccccc12`, the growth inhibition in assay [1] is 98% (active); in assay [4], 96% (active). The inhibition was 40% in assay [2] and 3% in assay [3]. The outcome in assay [5], in assay [6], in assay [7] and in assay [8] was inactive.

As to `Cc1cc(NN=Cc2ccccc2Cl)c2ccc(F)cc2n1`, the growth inhibition in assay [1] was 100% (active); in assay [4], 101% (active). Besides, the results for the inhibition in assay [2] and in assay [3] were 6% and -4%, respectively. For the same compound, the result in assay [5], in assay [6], in assay [7] and in assay [8] was inactive.

`COc1ccc(CNC2CCN(C)CC2)cc1-c1ccc(S(=O)(=O)NCc2ccccc2)c(C)c1`: the growth inhibition in assay [1] is 98% (active); in assay [4], 100% (active). Further, the inhibition in assay [2] was 81% (active); in assay [3], 3%. In addition, the outcome in assay [5], in assay [6], in assay [7] and in assay [8] was inactive.

With `COc1ccc(CNC(=O)NC2CCN(c3ccnc(Nc4cc(OC)c(OC)c(OC)c4)n3)C2)cc1` (stereo not given), the growth inhibition was 90% (active) in assay [1] and 91% (active) in assay [4]. In addition, the inhibition in assay [2] was -2%; in assay [3], 3%. In addition, the result in assay [5], in assay [6], in assay [7] and in assay [8] was inactive.

On to `Cc1ccc2nc(-c3cc(-c4ccc(OCc5ccccc5)cc4)cnc3N)[nH]c2c1`, for which the growth inhibition in assay [1] was 87% (active); in assay [4], 91% (active). Further, the results for the inhibition in assay [2] and in assay [3] were 33% and 1%, respectively. Further, the result in assay [5], in assay [6], in assay [7] and in assay [8] was inactive.

In the case of `COc1c(C2=CCN(CCCCNC(=O)c3ccc(-c4ccc(C#N)cc4)cc3)CC2)c(C)cc2c1C(C)(C)CCC2(C)C`, the results for the growth inhibition in assay [1] and in assay [4] were 88% (active) and 92% (active), respectively. In addition, the inhibition is 18% in assay [2] and -2% in assay [3]. Moreover, the outcome in assay [5], in assay [6], in assay [7] and in assay [8] was inactive.

Turning to `Cc1ccc(Nc2nc3cc(Nc4ccnc(Nc5ccc(CS(C)(=O)=O)cc5)n4)ccc3o2)cc1`, the growth inhibition in assay [1] was 66% (active); in assay [4] it was 99% (active). Also, the inhibition is 54% (active) in assay [2] and 2% in assay [3]. The result in assay [5], in assay [6], in assay [7] and in assay [8] was inactive.

With `CC(C)Oc1ccccc1-c1csc(C(=O)NCC2CCN(Cc3ccc(C(C)(C)C)cc3)C2)c1` (stereo not given), the figures for the growth inhibition in assay [1] and in assay [4] were 45% and 90% (active), respectively. The inhibition in assay [2] is 59% (active); in assay [3], 2%. In addition, the result in assay [5], in assay [6], in assay [7] and in assay [8] was inactive.

Regarding `C[C@@H](Oc1cc(-n2cnc3ccc(NC(=O)CCN4CCCCC4)cc32)sc1C(N)=O)c1ccccc1Cl`, the values for the growth inhibition in assay [1] and in assay [4] were 60% (active) and 101% (active), respectively. Besides, the inhibition in assay [2] was 36%; in assay [3], 3%. Moreover, the outcome in assay [5], in assay [6], in assay [7] and in assay [8] was inactive.

As to `CN1CCN(c2ccc(-c3cccc(NC(=O)c4ccc5ccccc5c4)c3)nn2)CC1`, the growth inhibition in assay [1] is 26%; in assay [4], 94% (active). For the same compound, the inhibition in assay [2] was 17%; in assay [3] it was -2%. Besides, the result in assay [5], in assay [6], in assay [7] and in assay [8] was inactive.
